# The list shows a part of the results. Records with an inconclusive call do not appear. Calls of active or inactive are those of the source. The call rests on the fitted dose curve; in most records, active means well fitted curve in the direction sought with a large enough effect; inconclusive means small, poorly fitted or top-dose-only effect, or another doubt; inactive means no such curve, though single readings can be large or run the other way.
# Assay: Inhibitors of DNA Polymerase Beta: Hit Validation in HIV-RT Assay
# Conditions: HIV-1 RT polymerase activity, counter-screen; series mostly up to 57.1 µM
# Text: The base excision repair system in human cells is a target for therapeutic modulation of the response to irradiation treatment and DNA-damaging drugs. A key enzyme in this system is the bi-functional DNA polymerase known as DNA polymerase beta (pol b). […] Using an integrated approach involving discovery of small molecule probes for pol b via qHTS and validation by crystallography and kinetics along with cell-based validation experiments, we will test the hypothesis that base excision repair can be strategically modulated in human cells by targeting pol b. Thus, we anticipate the pol b-specific probes emerging from this research will serve as starting points in the development of clinical agents for use in down regulation of DNA base excision repair during therapeutic interventions against cancer.
# After the completion of the qHTS against the Molecular Libraries Small Molecular Repository (MLSMR), cherry picked compounds were confirmed in the primary qHTS pol beta assay and further characterized in several follow-up assays. To avoid compound promiscuity, we selected a completely unrelated viral polymerase to polymerase beta, HIV reverse transcriptase(RT) as a counter screen. There are distinct differences between the two polymerases, such as source of host and HIV RT is responsible for transcribing the virus' single stranded RNA into double-stranded DNA after entry into its host cell. […] To us, a favorable outcome in this assay is inactivity.
# NIH Chemical Genomics Center [NCGC]
# NIH Molecular Libraries Probe Centers Network [MLPCN]
# Assay Submitter (PI): Samuel Wilson, National Institute of Environmental Health Sciences (NIEHS), NIH
# A stepwise description of the 1536-well assay is shown in next Table. Three microliters of reagents (buffer in column 3 and 4 as negative control and 10 nM Pol beta in columns 1, 2, and 5-48) was dispensed into 1,536-well black solid-bottomed plate. Compounds (23 nL) were transferred via Kalypsys pin tool equipped with 1536-pin array (10 nL slotted pins, V&P Scientific, San Diego, CA). The plates were incubated for 15 min at room temperature, and 1 uL substrate (50 nM final concentration) were added to start the reaction and immediately read at 0 min read on Viewlux reader. The plate were further incubated for 10 min at room temperature, and then read on Viewlux again. Throughout the screen, reagent bottle and all liquid lines were chilled and made light-tight to minimize reagent degradation. All screening operations were performed on a fully integrated robotic system (Kalypsys, San Diego, CA) containing one RX-130 and two RX-90 anthropomorphic robotic arms (Staubli, Duncan, SC). Library plates were screened starting from the lowest and proceeding to the highest concentration, and a double-dipping step of the highest concentration was required to access higher concentrations of compounds. Vehicle-only plates, with DMSO being pin-transferred to the entire column 5-48 compound area, were inserted uniformly at the beginning and the end of each library in order to monitor for and record any shifts in the background, which can be affected by reagent dispensers or loss in enzyme activity overtime. Screening data were corrected, normalized, and concentration-effect relationships were derived by using publicly-available curve fitting algorithms developed in-house (http://ncgc.nih.gov/pub/openhts). A four parameter Hill equation was fitted to the concentration-response data by minimizing the residual error between the modeled and observed responses.
row,Structure (SMILES),outcome
1,O=C(c1cc2c(s1)CCC2)N1CCN(c2ccccc2)CC1,inactive
2,Cc1ccc(C(=O)Oc2coc(CSc3nnc(NC(=O)c4cccs4)s3)cc2=O)cc1C,inactive
3,COc1ccc(Cc2nnc(NC(=O)Cc3cccs3)s2)cc1,inactive
4,O=C(Nc1ccc(S(=O)(=O)Nc2nccs2)cc1)c1cc(-c2ccncc2)nc2ccccc12,inactive
5,Cc1c(CCC(=O)O)c(=O)oc2c(C)c(OCc3ccccc3Cl)ccc12,inactive
6,COc1cc([C@H](Cc2ccccc2)NC(C)=O)oc(=O)c1,inactive
7,Cc1ccc2nc(-c3ccncc3)cc(C(=O)Nc3ccc(OC(F)F)cc3)c2c1,inactive

# From PubChem BioAssay AID540301 (National Center for Advancing Translational Sciences (NCATS), 2011)
